Screening data as filed in PubChem BioAssay.
FBW7 activator = FBW7 E3 ligase activators, primary screen, biochemical, AlphaScreen, human; 0.13% of 650,000 active; F-box/WD repeat-containing protein 7 (Homo sapiens), Q969H0; normalized activity (activation), % at 26.1 µM; AlphaScreen FBW7–phospho-cyclin E peptide binding, activator screen; in the data active = normalized activity above about 1.9%;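 also: purified mutant Fbw7 with reduced substrate affinity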
Target sequence (Q969H0 whole entry, looked up): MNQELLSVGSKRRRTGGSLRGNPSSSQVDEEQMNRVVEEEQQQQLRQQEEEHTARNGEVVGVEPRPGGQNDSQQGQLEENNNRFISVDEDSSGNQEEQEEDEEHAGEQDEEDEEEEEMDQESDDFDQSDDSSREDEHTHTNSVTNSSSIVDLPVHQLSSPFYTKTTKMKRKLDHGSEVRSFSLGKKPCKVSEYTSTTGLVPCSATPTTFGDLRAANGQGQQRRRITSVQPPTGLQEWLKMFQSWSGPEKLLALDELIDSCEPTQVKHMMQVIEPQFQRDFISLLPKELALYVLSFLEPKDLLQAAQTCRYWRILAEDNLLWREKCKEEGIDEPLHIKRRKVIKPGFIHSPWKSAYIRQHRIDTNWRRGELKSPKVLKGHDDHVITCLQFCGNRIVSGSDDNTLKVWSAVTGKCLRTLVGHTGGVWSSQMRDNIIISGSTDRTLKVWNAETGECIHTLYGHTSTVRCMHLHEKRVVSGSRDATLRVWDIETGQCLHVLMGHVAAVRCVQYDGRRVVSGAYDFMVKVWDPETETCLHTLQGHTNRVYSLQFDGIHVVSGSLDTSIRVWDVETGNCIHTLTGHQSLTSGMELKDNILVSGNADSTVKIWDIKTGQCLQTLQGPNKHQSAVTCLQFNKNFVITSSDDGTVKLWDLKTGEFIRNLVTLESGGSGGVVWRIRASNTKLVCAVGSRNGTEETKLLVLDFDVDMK
GPR151 ag = activators of human GPR151, primary screen, cell-based, PathHunter beta-arrestin, luminescence. AID 1508602, 2020. 1% of 650,000 active. G-protein coupled receptor 151 (Homo sapiens), Q8TDV0. PathHunter beta-arrestin GPR151 cells. activation, % at 11.2 µM; in the data active = activation above about 4.9%
MITF primary = MITF inhibitors, primary screen, biochemical, AlphaScreen, human. AID 1259374, 2018. AlphaScreen MITF homodimerization, bead proximity signal. 0.91% of 650,000 active. inhibition, % at 2.6 µM. Microphthalmia-associated transcription factor (Homo sapiens), O75030; in the data active = inhibition above about 50%
TEAD-YAP inh = TEAD-YAP interaction inhibition, primary screen, TEAD-YAP interaction inhibitor project, luminescence, HEK-TIYL cells; TEAD-Gal4/YAP UAS-luciferase luminescence; inhibition, % at 9.12 µM; 1.4% of 640,000 active; AID 1259422, 2018; in the data active = inhibition above about 32%
Of the large screens only hits and unclear results are named; the others gave an inactive call. Hits are enriched below; roughly 3.4% of the tested compounds scored in any of these assays.

Oc1c(Br)cc(Br)c2cccnc12	none
COc1ccc([N+](=O)[O-])cc1-c1ccc(/C=N/N=C2\NC(=O)CS2)o1	none
CCN(CC)CCN1CCN(c2ccc(C(C)C)cc2)C1=O	none
O=C(NCCc1ccccc1)c1ccccc1Br	TEAD-YAP inh 34
O=C1[C@@H]2C[C@H](NCc3sc4ccccc4c3Cl)CN2C(=O)[C@H]2CCCN12	none
COC(=O)c1c(N2C(N)=C(C#N)C(c3ccccc3)C3=C2CCCC3=O)sc2c1CCCC2 (configuration not stated)	TEAD-YAP inh 54
Cc1ccc([N+](=O)[O-])cc1S(=O)(=O)Nc1cc(SCC(=O)O)c(O)c2ccccc12	MITF primary 65
CCN(CC)C(=O)C1CCCN(c2nc(NCCc3ccc(OC)cc3)c3ncn(-c4ccsc4)c3n2)C1 (configuration not stated)	TEAD-YAP inh 33
CCCOc1ccc(/C=C2/C(=O)ON=C2C)cc1OC	none
O=C(NCCc1ccccc1)C1(S(=O)(=O)c2ccc(Cl)cc2)CC1	FBW7 activator 2.0
Cc1ccc(C(C)C)c(OCC(N)=O)c1	none
CCc1cc(=O)oc2c(C)c(OCc3ccccc3F)ccc12	none
Cc1ccccc1C1(CC(=O)N2CCCCCC2)CC(=O)N(Cc2cccnc2)C1=O (configuration not stated)	none
CCCCOc1ccc(C(=O)Nc2sc3c(c2C(=O)OCC)CCC3)cc1	none
COc1ccc(NC(=O)CN(C)S(=O)(=O)c2cccc3cnccc23)cc1OC	TEAD-YAP inh 42
CCOC(=O)c1sc2nc(SCc3c(F)cccc3F)n(Cc3ccccc3)c(=O)c2c1C	none
COc1ccc(Oc2coc3cc(OCc4ccc(Cl)cc4Cl)ccc3c2=O)cc1	none
Cc1nc(SCc2csc(C)n2)c2c3c(sc2n1)CCC3	none
Cc1ccccc1S(=O)(=O)Nc1cc(Br)cc2cccnc12	TEAD-YAP inh 36
Fc1ccc(OCCOc2cccc3cccnc23)cc1	none
O=S(=O)(Nc1ccc2c(c1)OCCO2)c1ccc(Cl)cc1	none
CC(C)CCNC(=O)c1cccn2c(=O)c3cc4ccccc4cc3nc12	none
Cc1ccc(C(=O)Nc2ncc([N+](=O)[O-])s2)cc1	TEAD-YAP inh 82.0
Cn1c(SCC(=O)N2CCCC2)nnc1-c1ccccc1O	TEAD-YAP inh 58
O=C(Nc1cc(Cl)ccc1Cl)c1cc2nc(-c3cccs3)cc(C(F)(F)F)n2n1	none
COc1ccc(C2CC(=O)C3=C(C2)NC(C)=C(C(=O)OC(C)C)C3c2ccc(SC)cc2)cc1OC (configuration not stated)	none
COc1ccccc1N1CCN(C(=O)CN2CC=C[C@@H]2C(=O)NCCc2ccccc2)CC1	TEAD-YAP inh 41.9
Cc1cccc(C(=O)Nc2sc3c(c2C(=O)O)CCC3)c1	TEAD-YAP inh 66
COc1c(OC(C)=O)ccc(/C=N/NC(=O)COc2c(C)ccc(C)c2C)c1[N+](=O)[O-]	TEAD-YAP inh 51.7
COc1ccc(C(=O)c2ccc(N(C)C)cc2)c(OC)c1	TEAD-YAP inh 55
CCN(CC)C(=O)C1CCCc2c1[nH]c1ccc(Cl)cc21 (configuration not stated)	TEAD-YAP inh 59
O=C(Nc1ccc(C(=O)c2ccc(Cl)cc2)c(Cl)c1)c1cc(Cl)ccc1O	TEAD-YAP inh 39.8
CCC1Sc2cc(S(=O)(=O)CCC(=O)Nc3ccc(C(C)C)cc3)ccc2NC1=O (configuration not stated)	none
O=C(CN(c1ccccc1)S(=O)(=O)c1ccccc1)N1CCN(c2ccccc2)CC1	none
COc1ccc(S(=O)(=O)N2CCN(C3CCCCCCC3)CC2)cc1	none
CC(=O)Nc1ccc(NC(=O)C2CCN(c3nc4ccccc4s3)CC2)cc1	TEAD-YAP inh 36.1
CCNC(=O)CC1SC(N)=NC1=O (configuration not stated)	none
O=C1CCCN1CCCNc1nc(-c2ccccc2)nc2c1ncn2-c1ccsc1	none
CCOC(=O)/C=C/C(=O)Nc1cc(Cl)c(Cl)cc1Cl	TEAD-YAP inh 58
COc1cccc(C(=O)Nc2cccc(OC(=O)c3cc(S(=O)(=O)N4CCCCC4)ccc3Cl)c2)c1	TEAD-YAP inh 47
COc1cc(/C=C2\Oc3c(ccc(O)c3CN3CCCC3)C2=O)cc(OC)c1OC	TEAD-YAP inh 32
Cc1c(NS(=O)(=O)c2ccc([N+](=O)[O-])cc2)c(=O)n(-c2ccccc2)n1C	FBW7 activator 2.0
Cc1cc(C)c(S(=O)(=O)N2CCc3ccccc32)cc1[N+](=O)[O-]	TEAD-YAP inh 64
Cn1c2ccccc2c(=O)c2ccccc21	none
CN1/C(=C/C(=O)c2ccco2)C(C)(C)c2ccccc21	TEAD-YAP inh 35.0
Cc1c(C(=O)NC2=NCCS2)oc2ccccc12	TEAD-YAP inh 38
O=C(Nc1nnc(-c2ccco2)o1)c1cc2ccccc2oc1=O	none
CCOC(=O)N1CCN(C(=O)C2CCN(Cc3cccc(OC)c3O)CC2)CC1	MITF primary 55
Cc1ccc(-c2ncn(-c3ccc(Nc4nccc(-c5ccc(S(C)(=O)=O)c(N6CCCC(O)C6)c5)n4)cc3)n2)cn1 (configuration not stated)	TEAD-YAP inh 38
O=c1c2ccccc2nc2c3ccccc3c(NCCN3CCOCC3)nn12	TEAD-YAP inh 74
Cc1cccc2sc(NC(=O)CSc3nnnn3-c3ccccc3)nc12	FBW7 activator 2.0
Cc1ccc2[nH]c3c(=O)n(CCCN4CCCC4)cnc3c2c1	none
NC(c1nc2ccc(-c3ccncc3)cc2[nH]1)c1ccc(F)cc1F (configuration not stated)	none
COc1ccccc1C(=O)Nc1cccc(N2CCC(NCCc3ccco3)CC2)c1	TEAD-YAP inh 44.4
C=CCNC(=O)/C(C#N)=C/C=C/c1ccccc1	none
CC(=O)c1ccc(NC(=O)CSc2nc(C)nc3sc(C)c(C)c23)cc1	none
O=C(NCc1cccnc1)c1ccc(C#Cc2ccccc2)o1	TEAD-YAP inh 99
CN(C)C(=O)CSc1nnc(-c2ccco2)n1C	FBW7 activator 2.1
O=C(Nc1ccc(N2CCCC2)cc1)c1cc([N+](=O)[O-])ccc1N1CCOCC1	none
CC(C)c1ccc(/C=C2\NC(=S)N(C)C2=O)cc1	none
CCCNC(=O)CCc1ccc(S(=O)(=O)NCC)cc1	none
C=CCNC(=O)CSc1nnc2c3cc(C)ccc3n(C)c2n1	none
Cc1ccc2[nH]c3c(c2c1)CCCC3NCc1ccc(Cl)cc1 (configuration not stated)	TEAD-YAP inh 43
Cc1ccc(C(=O)c2sc3nc4c(cc3c2N)C(=O)CCC4)cc1	TEAD-YAP inh 47.4
COc1ccc(NC(=O)/C=C/C(=O)O)cc1	none
CCN1CCN(C(c2nnnn2CCOC)C(C)C)CC1 (configuration not stated)	none
Cc1ccc(S(=O)(=O)Nc2ccccc2/C=N\n2cnnc2)cc1	TEAD-YAP inh 48
O=C(O)c1cccc2c1NC(c1ccc([N+](=O)[O-])cc1)C1CC=CC21 (configuration not stated)	MITF primary 65
Cc1ccc(C)c(S(=O)(=O)c2nnn3c2nc(NCc2ccco2)c2sccc23)c1	none
